According to PubChem BioAssay AID1117353 (Cheminformatics & Chemogenomics Research Group (CCRG), …, 2015):
The source made the active and inactive calls. No stated cut-off is given here; in the data, active means inhibition above about 50%; inactive means the rest.

What follows are molecules tested against Vascular endothelial growth factor receptor 2 (Homo sapiens) (UniProt P35968) (assay: Biochemical primary assay, inhibitors of H. sapiens VEGFR2, LANCE Ultra time-resolved FRET readout, NPC library (AID 1117353)). Conditions: LANCE Ultra TR-FRET kinase assay; at 20 µM (top of the series).
Sequence of Vascular endothelial growth factor receptor 2 (Homo sapiens) (P35968 whole entry, looked up): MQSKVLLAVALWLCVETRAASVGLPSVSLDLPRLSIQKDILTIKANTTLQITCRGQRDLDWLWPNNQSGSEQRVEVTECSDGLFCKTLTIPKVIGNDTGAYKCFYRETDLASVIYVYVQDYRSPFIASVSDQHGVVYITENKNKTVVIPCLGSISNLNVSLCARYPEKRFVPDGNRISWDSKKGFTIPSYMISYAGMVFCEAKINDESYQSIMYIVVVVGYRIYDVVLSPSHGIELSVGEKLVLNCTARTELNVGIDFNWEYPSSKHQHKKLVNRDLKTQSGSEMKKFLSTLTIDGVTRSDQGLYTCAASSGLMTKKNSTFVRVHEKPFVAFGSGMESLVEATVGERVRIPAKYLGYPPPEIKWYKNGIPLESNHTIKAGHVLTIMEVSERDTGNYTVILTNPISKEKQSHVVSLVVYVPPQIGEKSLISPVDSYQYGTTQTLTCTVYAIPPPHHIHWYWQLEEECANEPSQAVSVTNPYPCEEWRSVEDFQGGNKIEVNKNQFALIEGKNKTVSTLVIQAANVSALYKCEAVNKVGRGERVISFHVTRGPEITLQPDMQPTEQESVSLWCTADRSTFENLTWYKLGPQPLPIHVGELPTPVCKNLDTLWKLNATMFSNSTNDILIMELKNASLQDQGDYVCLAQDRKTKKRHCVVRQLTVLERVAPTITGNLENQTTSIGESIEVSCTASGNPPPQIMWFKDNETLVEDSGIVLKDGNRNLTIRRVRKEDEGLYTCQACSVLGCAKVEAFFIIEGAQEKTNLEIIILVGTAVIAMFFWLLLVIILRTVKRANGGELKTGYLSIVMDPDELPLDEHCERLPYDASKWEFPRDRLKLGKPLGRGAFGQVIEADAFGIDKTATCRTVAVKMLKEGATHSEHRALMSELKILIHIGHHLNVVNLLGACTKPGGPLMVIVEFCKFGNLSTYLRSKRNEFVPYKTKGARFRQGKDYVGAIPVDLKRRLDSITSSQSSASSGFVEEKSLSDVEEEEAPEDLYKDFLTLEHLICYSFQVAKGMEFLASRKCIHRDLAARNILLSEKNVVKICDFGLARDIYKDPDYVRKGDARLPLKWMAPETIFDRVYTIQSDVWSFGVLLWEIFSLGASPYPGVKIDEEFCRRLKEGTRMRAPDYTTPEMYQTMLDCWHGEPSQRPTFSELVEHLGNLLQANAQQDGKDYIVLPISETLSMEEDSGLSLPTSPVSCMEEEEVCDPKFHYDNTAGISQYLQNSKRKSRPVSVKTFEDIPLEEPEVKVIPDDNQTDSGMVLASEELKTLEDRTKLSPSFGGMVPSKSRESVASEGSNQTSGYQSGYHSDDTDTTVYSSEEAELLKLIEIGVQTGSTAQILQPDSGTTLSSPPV
In the case of `Nc1ccc2cc3ccc(N)cc3nc2c1`, the inhibition is reported as -25.5% (inactive). In the case of `O=[N+]([O-])c1ccc(O)c2ncccc12`, the inhibition is reported as 11.1% (inactive). `NC(=NCCCCCCN=C(N)/N=C(\N)Nc1ccc(Cl)cc1)/N=C(\N)Nc1ccc(Cl)cc1` was tested, and the inhibition was -1.66% (inactive). For `COC(=O)Nc1nc2ccc(Sc3ccccc3)cc2[nH]1`, the inhibition was 6% (inactive). In the case of `O=C(Nc1ccc([N+](=O)[O-])cc1Cl)c1cc(Cl)ccc1O`, the inhibition is reported as 5.08% (inactive). `Cc1cc(O)c2ccccc2c1O` was tested, and the inhibition was 50% (active). For `COC(=O)Nc1nc2ccc(C(=O)c3cccs3)cc2[nH]1`, the inhibition was 60% (active). With `Cn1cnc([N+](=O)[O-])c1Sc1ncnc2nc[nH]c12` the inhibition was -18.2% (inactive). With `COc1cc([C@@H]2c3cc4c(cc3[C@H](O)[C@H]3COC(=O)[C@H]23)OCO4)cc(OC)c1OC` the inhibition was 28.2% (inactive). For `CCC1=C[C@@H]2CN(C1)Cc1c([nH]c3ccccc13)[C@@](C(=O)OC)(c1cc3c(cc1OC)N(C)[C@H]1[C@@](O)(C(=O)OC)[C@H](OC(C)=O)[C@]4(CC)C=CCN5CC[C@]31[C@@H]54)C2`, the inhibition was -20.3% (inactive). `[O-][n+]1ccccc1SSc1cccc[n+]1[O-]` was tested, and the inhibition was -17.4% (inactive). With `Cc1ccccc1C(=O)Nc1ccc(C(=O)N2CCCC(N(C)C)c3ccccc32)cc1` (stereo not given) the inhibition was 41.5% (inactive). With `O=c1c(-c2ccccc2)c1-c1ccccc1` the inhibition was 28.3% (inactive). In the case of `CC[C@@H]([C@H](C)O)n1ncn(-c2ccc(N3CCN(c4ccc(OC[C@@H]5CO[C@@](Cn6cncn6)(c6ccc(F)cc6F)C5)cc4)CC3)cc2)c1=O`, the inhibition is reported as 22.9% (inactive). `CN(C)c1ccc2nc3ccc(=[N+](C)C)cc-3sc2c1` was tested, and the inhibition was -6.83% (inactive). `CC(C)(C)C(=O)OCOP(=O)(COCCn1cnc2c(N)ncnc21)OCOC(=O)C(C)(C)C` was tested, and the inhibition was -10.9% (inactive). With `CCCCc1oc2ccccc2c1C(=O)c1cc(I)c(OCCN(CC)CC)c(I)c1` the inhibition was 22.9% (inactive). In the case of `CCCCC1C(=O)N(c2ccccc2)N(c2ccc(O)cc2)C1=O` (stereo not given), the inhibition is reported as 29.1% (inactive). `CCN(CC)CCNc1ccc(CO)c2sc3ccccc3c(=O)c12` was tested, and the inhibition was 7.72% (inactive). For `COc1ccc(-c2ccc3cc(C(=O)O)ccc3c2)cc1C12CC3CC(CC(C3)C1)C2`, the inhibition was 96.3% (active). In the case of `O=C(O)c1ccc(-n2nc(-c3ccccc3O)nc2-c2ccccc2O)cc1`, the inhibition is reported as -16.1% (inactive). With `O=c1[nH]c(=O)n([C@H]2C[C@H](O)[C@@H](CO)O2)cc1C(F)(F)F` the inhibition was -17.7% (inactive). With `Nc1nc(=S)c2[nH]cnc2[nH]1` the inhibition was -5.99% (inactive). With `CCCCCCCCCCCCCC[N+](C)(C)C` the inhibition was 11.2% (inactive). `COc1cccc2c1C(=O)c1c(O)c3c(c(O)c1C2=O)C[C@@](O)(C(C)=O)C[C@@H]3O[C@H]1C[C@H](N)[C@H](O)[C@H](C)O1` was tested, and the inhibition was 14% (inactive).
